This is an account of results in PubChem BioAssay (EPA / NIEHS).

Each structure is given as a SMILES string. Records with an inconclusive call do not appear. Active and inactive are the calls of the source. Rule for the calls, unless noted: active = hit-call score of the fitted dose curve at least 0.9, where 1 is the maximum; inactive = score below 0.9.

Experiment [1] can be described thus: ATG_NFI_CIS: Attagene CIS-FACTORIAL HepG2 Assay for human Nuclear Factor I (NFI) (AID 2282989). Particulars: HepG2 cis-regulatory reporter, NFI response element transcription; actives raise or lower the signal. In short, it runs like this: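 HepG2 cells transiently transfected with cis-element-driven multiplexed reporter transcription units, dosed for 24 h. Reporter mRNA quantified by RT-PCR, fluorescent labelling, HpaI digestion and capillary electrophoresis; bidirectional fit versus DMSO baseline.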

Experiment [2] has as its target Myc proto-oncogene protein (Homo sapiens) (UniProt P01106). Briefly: ATG_Myc_CIS: Attagene CIS-FACTORIAL HepG2 Assay for human Myelocytomatosis (Myc) Proto-Oncogene Transcription Factor (AID 2282990). Particulars: HepG2, Attagene cis-reporter transcription factor activity; actives raise or lower the signal. Summed up: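 Read-out: fluorescent reporter mRNA fragments resolved by capillary electrophoresis after RT-PCR. Human HepG2 liver cells carried transfected cis-element reporter units and were dosed for 24 h. Gain or loss of signal fitted relative to DMSO baseline.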

Experiment [3] is described as follows: ATG_NRF2_ARE_CIS: Attagene CIS-FACTORIAL HepG2 Assay for human Nuclear Factor Erythroid 2 Related Factor 2 (NFR2) response to Antioxidant Response Elements (ARE) (AID 2282992). Particulars: HepG2 Attagene ARE/NRF2 reporter, transcription factor activity; actives raise or lower the signal. In short, it runs like this:
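Endogenous transcription factor activity read out as reporter transcript levels (RT-PCR plus capillary electrophoresis, fluorescence) in transiently transfected HepG2 cells. Measured at 24 h after dosing; gain or loss of signal fitted versus DMSO.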

A short description of experiment [4]: ATG_Oct_MLP_CIS: Attagene CIS-FACTORIAL HepG2 Assay for human Octamer-Binding Transcription Factor (Oct) (AID 2282993). Particulars: HepG2 Attagene cis-factorial Oct reporter, mRNA; actives raise or lower the signal. Summed up: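 HepG2 cells transiently transfected with cis-promoter-driven multiplexed reporter transcription units, dosed for 24 h. Reporter mRNA quantified by RT-PCR, fluorescent labelling, HpaI digestion and capillary electrophoresis; bidirectional fits versus DMSO baseline.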

For experiment [5], the target named is Cellular tumor antigen p53 (Homo sapiens) (UniProt P04637). The experiment is described as follows: ATG_p53_CIS: Attagene CIS-FACTORIAL HepG2 Assay for human p53 Transcription Factor (AID 2282994). The settings on record: HepG2 p53 cis-element reporter, Attagene mRNA; actives raise or lower the signal. In short, it runs like this: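 Endogenous p53 activity read in transiently transfected HepG2 from a cis-element-driven reporter transcript after 24 h exposure. RNA reverse-transcribed, PCR-amplified, fluorescently labelled and sized by capillary electrophoresis; gain or loss fitted against DMSO baseline.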
Sequence of Cellular tumor antigen p53 (Homo sapiens) (P04637 whole entry, looked up): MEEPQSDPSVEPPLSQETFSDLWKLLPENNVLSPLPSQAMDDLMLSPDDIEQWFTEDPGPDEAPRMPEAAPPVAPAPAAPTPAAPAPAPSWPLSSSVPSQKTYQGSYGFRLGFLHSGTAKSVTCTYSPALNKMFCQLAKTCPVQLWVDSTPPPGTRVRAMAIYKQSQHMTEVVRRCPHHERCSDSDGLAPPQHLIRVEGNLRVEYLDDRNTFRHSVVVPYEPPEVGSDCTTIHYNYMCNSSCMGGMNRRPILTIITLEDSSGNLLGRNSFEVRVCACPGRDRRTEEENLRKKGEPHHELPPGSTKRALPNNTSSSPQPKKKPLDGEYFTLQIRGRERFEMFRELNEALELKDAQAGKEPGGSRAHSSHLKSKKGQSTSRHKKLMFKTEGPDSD

Experiment [6] addresses human Peroxisome Proliferator-activated Receptor alpha (PPARa), PPARA (gene 5465) (UniProt Q07869). Briefly: ATG_PPARa_TRANS: Attagene TRANS-FACTORIAL HepG2 Assay for human Peroxisome Proliferator-activated Receptor alpha (PPARa) (AID 2283001; active = hit-call score of the fitted dose curve at least 0.9, where 1 is the maximum). Summed up:
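HepG2, transient MRTU transfection, 24 h treatment. RT-PCR → FAM labelling → capillary electrophoresis. Fit vs DMSO, positive direction.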

Experiment [7] addresses Peroxisome proliferator-activated receptor gamma (Homo sapiens) (UniProt P37231). The experiment is described as follows: ATG_PPARg_TRANS: Attagene TRANS-FACTORIAL HepG2 Assay for human Peroxisome Proliferator-activated Receptor-gamma (PPARg) (AID 2283007; active = hit-call score of the fitted dose curve at least 0.9, where 1 is the maximum). Summed up:
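Chimeric NR-Gal4 transactivation is measured in transiently transfected HepG2 cells by reporter mRNA induction at 24 h. Detection uses RT-PCR with fluorescent labelling and capillary electrophoresis; DMSO defines baseline.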

For experiment [8], the target named is human Peroxisome Proliferator-activated Receptor delta (PPARd), PPARD (gene 5467) (UniProt Q03181). Briefly: ATG_PPARd_TRANS: Attagene TRANS-FACTORIAL HepG2 Assay for human Peroxisome Proliferator-activated Receptor delta (PPARd) (AID 2283002; active = hit-call score of the fitted dose curve at least 0.9, where 1 is the maximum). Summed up:
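Read-out: reporter mRNA induction, quantified by fluorescent RT-PCR products resolved by capillary electrophoresis. Human HepG2 liver cells carried transiently transfected Gal4-UAS reporter constructs with chimeric NR-Gal4 fusions. Cells were dosed for 24 h; DMSO served as baseline.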

The target in experiment [9] is Retinoic acid receptor alpha (Homo sapiens) (UniProt P10276). Briefly: ATG_RARa_TRANS: Attagene TRANS-FACTORIAL HepG2 Assay for human Retinoic Acid Receptor alpha (RARa) (AID 2283005; active = hit-call score of the fitted dose curve at least 0.9, where 1 is the maximum). In short, it runs like this:
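HepG2 transiently transfected with multiplex GAL4-UAS reporter units including a human RARa–GAL4 chimera; 24 h compound exposure. Reporter mRNA quantified by RT-PCR, 6-FAM labeling and capillary electrophoresis; gain of signal versus DMSO.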

In experiment [10] the target is Nuclear receptor subfamily 1 group I member 2 (Homo sapiens) (UniProt O75469). The experiment is described as follows: ATG_PXR_TRANS: Attagene TRANS-FACTORIAL HepG2 Assay for human Pregnane X Receptor (PXR) (AID 2283008; active = hit-call score of the fitted dose curve at least 0.9, where 1 is the maximum). Summed up: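 Transactivation by exogenous PXR–GAL4 fusion measured as reporter transcript induction after 24 h compound treatment of transfected human HepG2 cells. Read-out via RT-PCR and capillary electrophoresis of labelled fragments, fitted upward relative to DMSO.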
Sequence of Nuclear receptor subfamily 1 group I member 2 (Homo sapiens) (O75469 whole entry, looked up, the tested form may be a part): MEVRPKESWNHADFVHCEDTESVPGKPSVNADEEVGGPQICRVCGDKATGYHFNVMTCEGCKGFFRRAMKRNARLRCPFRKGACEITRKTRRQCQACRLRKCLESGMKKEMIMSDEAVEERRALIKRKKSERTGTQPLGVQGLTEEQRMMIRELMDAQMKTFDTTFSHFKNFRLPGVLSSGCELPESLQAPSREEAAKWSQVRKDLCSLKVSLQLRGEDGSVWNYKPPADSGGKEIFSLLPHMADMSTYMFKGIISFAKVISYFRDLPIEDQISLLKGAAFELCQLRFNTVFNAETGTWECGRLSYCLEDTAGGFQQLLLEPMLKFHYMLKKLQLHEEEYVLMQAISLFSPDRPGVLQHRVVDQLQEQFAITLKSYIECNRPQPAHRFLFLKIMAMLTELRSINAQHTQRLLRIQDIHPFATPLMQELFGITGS

Experiment [11] concerns the target human Retinoic Acid Receptor gamma (RARg), RARG (gene 5916) (UniProt P13631). The experiment is described as follows: ATG_RARg_TRANS: Attagene TRANS-FACTORIAL HepG2 Assay for human Retinoic Acid Receptor gamma (RARg) (AID 2283009; active = hit-call score of the fitted dose curve at least 0.9, where 1 is the maximum). Summed up: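 Transactivation of exogenous RARg-Gal4 fusion measured as reporter transcript induction after 24 h in transfected HepG2 cells. RNA reverse-transcribed, amplified, fluorescently labeled and resolved by capillary electrophoresis; increase relative to DMSO.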

Experiment [12] deals with human RAR-related Orphan Receptor beta (RORb), RORB (gene 6096) (UniProt Q92753). The experiment is described as follows: ATG_RORb_TRANS: Attagene TRANS-FACTORIAL HepG2 Assay for human RAR-related Orphan Receptor beta (RORb) (AID 2283010; active = hit-call score of the fitted dose curve at least 0.9, where 1 is the maximum). In short, it runs like this: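 Read-out is reporter mRNA induction, quantified by RT-PCR with fluorescent capillary electrophoresis, 24 h post-dose in transiently transfected HepG2 expressing exogenous NR-Gal4 chimera. Activity fitted upward versus DMSO.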
Sequence of human RAR-related Orphan Receptor beta (RORb), RORB (gene 6096) (Q92753 whole entry, looked up, the tested form may be a part): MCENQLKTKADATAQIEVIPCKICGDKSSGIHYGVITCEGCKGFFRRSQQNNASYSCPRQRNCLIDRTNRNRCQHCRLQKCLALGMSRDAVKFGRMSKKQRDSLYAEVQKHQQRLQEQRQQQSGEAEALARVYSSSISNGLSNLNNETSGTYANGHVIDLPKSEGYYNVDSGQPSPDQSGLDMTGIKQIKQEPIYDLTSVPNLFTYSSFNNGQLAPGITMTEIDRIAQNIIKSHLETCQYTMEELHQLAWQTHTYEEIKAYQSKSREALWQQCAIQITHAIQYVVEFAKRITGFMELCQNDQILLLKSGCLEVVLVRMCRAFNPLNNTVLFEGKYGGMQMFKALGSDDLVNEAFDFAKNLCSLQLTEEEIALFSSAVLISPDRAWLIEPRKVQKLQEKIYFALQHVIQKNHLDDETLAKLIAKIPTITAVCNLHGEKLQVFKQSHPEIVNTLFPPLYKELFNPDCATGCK

Experiment [13] in a line: ATG_NF_kB_CIS: Attagene CIS-FACTORIAL HepG2 Assay for human Nuclear Factor Kappa B (NF-kB) (AID 2282991). Particulars: HepG2 Attagene cis-factorial NF-kB reporter mRNA; actives raise or lower the signal. In short, it runs like this:
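DMSO served as negative control and baseline for bidirectional curve fitting. Transiently transfected HepG2 cells were dosed for 24 h, then reporter transcripts were measured by RT-PCR with capillary electrophoresis detection.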

The nature of experiment [14]: BSK_3C_TissueFactor: BioMAP Diversity Plus: 3C Assay for Tissue Factor Biomarker Activity (AID 2282997). The settings on record: BioMAP 3C HUVEC, tissue factor biomarker readout; actives raise or lower the signal. In short, it runs like this: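 Tissue Factor measured by ELISA, 24 h after treatment of primary HUVEC in the BioMAP 3C setting.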
Experiment [15] in a line: BSK_3C_uPAR: BioMAP Diversity Plus: 3C Assay for Urokinase-type plasminogen activator receptor (uPAR) Biomarker Activity (AID 2282998). Particulars: BioMAP 3C HUVEC, uPAR biomarker ELISA; actives raise or lower the signal. Summed up: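 Human umbilical vein endothelial primary cells were exposed to test chemical for 24 h. Cell-surface uPAR was then quantified by ELISA, and responses were fitted bidirectionally against DMSO as negative control and baseline.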
A general note: In an ELISA, binding on a coated surface is turned into a signal by an enzyme label.

Experiment [16] is described as follows: BSK_3C_VCAM1: BioMAP Diversity Plus: 3C Assay for Vascular cell adhesion molecule 1 (VCAM1) Biomarker Activity (AID 2282999). Particulars: BioMAP 3C HUVEC, VCAM1 ELISA, cytokine-stimulated; actives raise or lower the signal. Summed up: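 HUVEC primary cells, 24 h compound exposure; VCAM-1 by ELISA; gain/loss of signal fitted bidirectionally vs DMSO baseline.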

Experiment [17] in a line: BSK_4H_Eotaxin3: BioMAP Diversity Plus: 4H Assay for Eotaxin 3 Biomarker Activity (AID 2283000).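 For outcome: CCL26 protein level quantified by ELISA in parallel with SRB cytotoxicity check.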 The settings on record: primary human endothelial cells (HUVEC); actives raise or lower the signal. Summed up: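 Eotaxin-3 (CCL26) levels were measured by ELISA in HUVEC primary cultures 24 h post-dosing. Gain or loss of signal was fitted in both directions, with DMSO serving as baseline and negative control.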

Read-out in experiment [18]: Intercellular Adhesion Molecule 1 (ICAM1), ICAM1 (gene 3383)
The experiment is described as follows: BSK_3C_ICAM1: BioMAP Diversity Plus: 3C Assay for Intercellular Adhesion Molecule 1 (ICAM1) Biomarker Activity (AID 2283003). Particulars: primary human endothelial cells (HUVEC); actives raise or lower the signal. In short, it runs like this: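 ELISA readout of ICAM1 in human umbilical vein endothelial cells in the 3C system, taken 24 h post-dose. Gain or loss of signal versus DMSO was fitted in both directions, with SRB total-protein staining run in parallel.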

Experiment [19] can be described thus: BSK_3C_Proliferation: Cell Proliferation Assessment in the BioMAP Diversity Plus: 3C Assay (AID 2283006). Particulars: primary human endothelial cells (HUVEC). In short, it runs like this: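 Proliferation as total protein: sulforhodamine B (0.1%) stain of TCA-fixed subconfluent human umbilical vein endothelial cells, absorbance 560 nm, 48 h after dosing. Activity fitted in both directions against DMSO baseline.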

Sequence of Peroxisome proliferator-activated receptor gamma (Homo sapiens) (P37231 whole entry, looked up, the tested form may be a part): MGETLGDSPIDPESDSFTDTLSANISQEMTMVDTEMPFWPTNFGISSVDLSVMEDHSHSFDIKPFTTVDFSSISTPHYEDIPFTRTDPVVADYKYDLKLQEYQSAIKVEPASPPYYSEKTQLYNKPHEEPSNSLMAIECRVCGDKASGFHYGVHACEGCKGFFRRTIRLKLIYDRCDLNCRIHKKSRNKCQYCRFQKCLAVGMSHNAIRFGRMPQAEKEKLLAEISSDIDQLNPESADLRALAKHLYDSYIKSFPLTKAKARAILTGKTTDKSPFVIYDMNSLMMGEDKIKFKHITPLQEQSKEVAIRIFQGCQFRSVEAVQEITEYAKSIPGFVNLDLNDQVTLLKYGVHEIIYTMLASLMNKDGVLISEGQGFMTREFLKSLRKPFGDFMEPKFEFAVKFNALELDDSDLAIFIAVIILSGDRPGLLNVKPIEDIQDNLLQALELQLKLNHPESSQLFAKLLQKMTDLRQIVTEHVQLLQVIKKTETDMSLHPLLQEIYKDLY
Sequence of human Peroxisome Proliferator-activated Receptor delta (PPARd), PPARD (gene 5467) (Q03181 whole entry, looked up, the tested form may be a part): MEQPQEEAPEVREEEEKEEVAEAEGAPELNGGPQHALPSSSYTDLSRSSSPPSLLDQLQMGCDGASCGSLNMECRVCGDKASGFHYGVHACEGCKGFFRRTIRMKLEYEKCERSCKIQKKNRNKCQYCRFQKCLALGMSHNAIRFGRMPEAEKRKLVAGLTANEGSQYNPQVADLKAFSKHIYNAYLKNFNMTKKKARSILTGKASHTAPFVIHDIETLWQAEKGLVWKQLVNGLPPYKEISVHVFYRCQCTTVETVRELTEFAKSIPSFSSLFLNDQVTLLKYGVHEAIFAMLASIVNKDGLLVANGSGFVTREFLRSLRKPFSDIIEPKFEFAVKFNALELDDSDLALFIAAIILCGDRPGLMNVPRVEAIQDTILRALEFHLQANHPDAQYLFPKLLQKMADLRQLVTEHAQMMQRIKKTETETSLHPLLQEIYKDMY
Sequence of human Peroxisome Proliferator-activated Receptor alpha (PPARa), PPARA (gene 5465) (Q07869 whole entry, looked up): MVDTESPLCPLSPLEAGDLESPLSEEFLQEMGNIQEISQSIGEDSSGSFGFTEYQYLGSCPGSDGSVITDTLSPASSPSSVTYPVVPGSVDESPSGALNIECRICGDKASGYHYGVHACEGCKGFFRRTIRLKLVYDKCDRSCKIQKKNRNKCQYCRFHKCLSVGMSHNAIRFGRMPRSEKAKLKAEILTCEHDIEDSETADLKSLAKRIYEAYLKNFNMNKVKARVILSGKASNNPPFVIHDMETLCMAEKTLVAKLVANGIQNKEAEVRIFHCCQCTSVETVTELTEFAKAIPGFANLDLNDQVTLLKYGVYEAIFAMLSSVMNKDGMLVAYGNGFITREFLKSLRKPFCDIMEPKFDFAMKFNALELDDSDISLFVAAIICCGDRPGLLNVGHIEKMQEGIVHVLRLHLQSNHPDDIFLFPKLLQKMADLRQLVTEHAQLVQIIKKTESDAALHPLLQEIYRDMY
Sequence of human Retinoic Acid Receptor gamma (RARg), RARG (gene 5916) (P13631 whole entry, looked up, the tested form may be a part): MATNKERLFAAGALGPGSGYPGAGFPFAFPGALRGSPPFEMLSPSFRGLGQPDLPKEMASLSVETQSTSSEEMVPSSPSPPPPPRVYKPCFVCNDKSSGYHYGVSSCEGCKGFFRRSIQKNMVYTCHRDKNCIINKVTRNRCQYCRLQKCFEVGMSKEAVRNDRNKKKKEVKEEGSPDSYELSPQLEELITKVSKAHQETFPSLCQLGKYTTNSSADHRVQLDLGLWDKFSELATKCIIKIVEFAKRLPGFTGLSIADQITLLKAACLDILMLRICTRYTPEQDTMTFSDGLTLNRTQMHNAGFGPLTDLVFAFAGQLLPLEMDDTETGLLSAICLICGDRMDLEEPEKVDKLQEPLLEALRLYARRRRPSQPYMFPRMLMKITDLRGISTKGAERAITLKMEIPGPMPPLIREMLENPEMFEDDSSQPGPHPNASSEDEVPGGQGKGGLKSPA
Sequence of Retinoic acid receptor alpha (Homo sapiens) (P10276 whole entry, looked up, the tested form may be a part): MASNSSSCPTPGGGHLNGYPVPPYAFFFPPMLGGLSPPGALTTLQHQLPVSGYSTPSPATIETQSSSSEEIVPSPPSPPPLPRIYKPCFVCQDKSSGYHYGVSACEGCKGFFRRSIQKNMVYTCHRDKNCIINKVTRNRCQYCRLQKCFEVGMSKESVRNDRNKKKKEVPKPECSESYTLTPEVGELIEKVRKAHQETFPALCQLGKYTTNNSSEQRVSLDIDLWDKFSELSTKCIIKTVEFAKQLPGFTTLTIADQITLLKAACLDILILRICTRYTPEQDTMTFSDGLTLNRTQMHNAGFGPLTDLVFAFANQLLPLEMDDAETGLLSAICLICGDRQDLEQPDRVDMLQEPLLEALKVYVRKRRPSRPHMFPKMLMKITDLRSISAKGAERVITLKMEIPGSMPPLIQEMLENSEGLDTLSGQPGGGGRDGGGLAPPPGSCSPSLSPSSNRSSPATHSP
Sequence of Myc proto-oncogene protein (Homo sapiens) (P01106 whole entry, looked up, the tested form may be a part): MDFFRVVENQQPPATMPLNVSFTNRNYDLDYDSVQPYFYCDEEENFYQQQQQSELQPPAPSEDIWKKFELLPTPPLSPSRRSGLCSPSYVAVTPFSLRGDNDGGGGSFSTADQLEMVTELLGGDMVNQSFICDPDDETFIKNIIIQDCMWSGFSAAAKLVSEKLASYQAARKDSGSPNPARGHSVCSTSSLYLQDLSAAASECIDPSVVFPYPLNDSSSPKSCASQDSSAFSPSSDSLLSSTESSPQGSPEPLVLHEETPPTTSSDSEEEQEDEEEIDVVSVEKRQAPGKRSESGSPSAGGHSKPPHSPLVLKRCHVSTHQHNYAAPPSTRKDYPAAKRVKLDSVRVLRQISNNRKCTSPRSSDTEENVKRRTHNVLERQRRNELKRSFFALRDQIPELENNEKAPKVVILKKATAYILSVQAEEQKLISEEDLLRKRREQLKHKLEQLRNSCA

With `CCOP(=S)(OCC)SCSc1cc(Cl)ccc1Cl`, the call in experiment [1], in experiment [2], in experiment [3], in experiment [4], in experiment [5] and in [6] was inactive. The call in experiment [7] was inactive.

For the compound `CCC[N+](CCC)(CCC)CCC`, the compound was classed as inactive in experiment [1], in [2], in experiment [3], in [4], in [5] and in experiment [8]. The result in experiment [9], in [10], in [11] and in experiment [12] was inactive.

Turning to `Fc1cccc(Cl)c1CCl`, the compound was classed as inactive in [1], in [2], in experiment [4], in experiment [8], in experiment [10] and in experiment [12]. Moreover, the AC50 (in general, the concentration at which the activity in the assay is half-maximal) in experiment [3] was 26.3 µM (active); in experiment [7], 4.39 µM (active).

For the compound `Nc1c(Oc2ccccc2)cc(O)c2c1C(=O)c1ccccc1C2=O`, the call in experiment [2], in experiment [13], in experiment [4], in [5], in experiment [14] and in [15] was inactive. In addition, the result in experiment [16], in [6], in experiment [8], in experiment [18], in experiment [9] and in [19] was inactive. Further, the call in [11] and in experiment [12] was inactive. Also, the AC50 in experiment [3] was 2.25 µM (active); in [17], 10 µM (active); in experiment [7] it was 6.44 µM (active); in experiment [10], 3.13 µM (active).

As for `CCOCn1c(-c2ccc(Cl)cc2)c(C#N)c(Br)c1C(F)(F)F`, the AC50 in experiment [1] was 48.7 µM (active); in [2], 150 µM (active); in experiment [4], 1.92 µM (active); in experiment [7] it was 4.71 µM (active); in experiment [10], 0.561 µM (active). The result in experiment [3], in experiment [6], in experiment [8], in experiment [9] and in experiment [11] was inactive.

For `N#Cc1cccnc1`, the outcome in experiment [1], in [2], in experiment [3], in experiment [4], in experiment [14] and in experiment [15] was inactive. In addition, the outcome in experiment [16], in experiment [17], in experiment [6], in experiment [8], in [18] and in [19] was inactive. Also, the call in experiment [10] and in experiment [12] was inactive.

Turning to `O=c1[nH]c(=O)n(Cl)c(=O)n1Cl`, the compound was classed as inactive in experiment [1], in [2], in [3], in experiment [4], in [6] and in experiment [7]. Further, the call in experiment [10] and in [12] was inactive.

On to `CC(c1ccc(O)cc1)c1ccc(O)cc1`, for which the outcome in experiment [1], in [2], in experiment [5], in [6], in [7] and in experiment [11] was inactive. Moreover, the AC50 in experiment [3] is 67.4 µM (active); in experiment [4] it was 120 µM (active); in experiment [10] it was 27.7 µM (active).

In the case of `O=[N+]([O-])c1c2ccccc2cc2ccccc12`, the compound was called inactive in [1], in experiment [2], in experiment [4], in experiment [5], in [9] and in experiment [12]. In addition, the values for the concentration at half-maximal activity (AC50) in experiment [3], in experiment [7] and in [10] were 5 µM (active), 1.27 µM (active) and 4.7 µM (active), respectively.

Turning to `CCCCCCCCCCCCN(C)C`, the AC50 in [1] was 57.2 µM (active); in [2], 50.9 µM (active); in [4], 54.9 µM (active); in [5], 33.4 µM (active). Further, the result in [14], in experiment [15], in experiment [16], in experiment [17], in experiment [6] and in experiment [8] was inactive. Besides, the result in [18], in experiment [19], in experiment [7], in experiment [10] and in experiment [11] was inactive.
